An excerpt weighted towards active compounds, which were near 12% of everything screened.
PLK1 PBD block: inhibitors of human PLK1 polo-box domain binding. Potency, µM, inactives show max response, negative = inhibition, most hits filed as inhibitors. P53350. actives 2.8% (n = 360,000). Plk1 PBD binding of FITC phosphopeptide, fluorescence polarization; also: series mostly up to about 57 µM; % is scaled to controls: 0 for no effect and ±100 for the full control effect; nearly all actives have a fitted effect of over 65% in size
Sfp inh: Sfp phosphopantetheinyl transferase inhibition; Q9F4F7; Biochemical Sfp PPTase activity, qHTS; Potency, µM, for inactives: largest response in the series, negative = inhibition, actives largely listed as inhibitors; actives 3.5% (n = 310,000); AID 1490;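 also: the enzyme is Sfp with the accession as filed and its product quenches rhodamine fluorescence; 0% = enzyme reaction without inhibitor and -100% = no enzyme wells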
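Buffer: 50 mM Hepes-Na pH 7.6, 10 mM MgCl2, 0.01% Nonidet P-40, 0.01% BSA. Enzyme 15 nM, pre-exposed to compound 15 min; substrates then added and fluorescence change tracked over 30 min.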
HP1b binding inh: blocks HP1-beta chromodomain binding to methylated histone tails; actives 0.56% (n = 390,000); AlphaScreen HP1-beta / biotin-H3K9me3 peptide binding; P83916; Potency, µM (highest dose often 114 µM), for inactives: at the highest dose activity change, negative = inhibition, usual class: inhibitors; also: nearly all actives have a fitted effect of over 70% in size
Target sequence (P83916 whole entry, looked up): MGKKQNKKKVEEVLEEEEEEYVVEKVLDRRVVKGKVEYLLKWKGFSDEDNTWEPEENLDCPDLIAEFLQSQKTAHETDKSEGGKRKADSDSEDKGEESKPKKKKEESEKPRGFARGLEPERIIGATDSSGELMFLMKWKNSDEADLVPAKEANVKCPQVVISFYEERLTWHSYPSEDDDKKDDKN
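Compound inhibition of the preformed complex between 50 nM HP1-beta and 50 nM biotinylated H3K9me3 peptide was read by AlphaScreen. Buffer was PBS pH 7.4 with 0.01% Tween-20. Incubations ran 30 min at room temperature, with 10 ug/mL donor/acceptor beads.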
G9a inh: inhibitors of human histone lysine methyltransferase G9a; Q96KQ7; G9a H3K9 monomethylation, AlphaScreen, 2 h; Potency, µM (doses to about 102 µM), for inactives: top-dose activity, negative = inhibition, hits mostly inhibitors; actives 8.8% (n = 350,000); also: % is scaled to controls: 0 for no effect and ±100 for the full control effect; nearly all actives have a fitted effect of over 75% in size
Target sequence (Q96KQ7 913-1193 limits assumed): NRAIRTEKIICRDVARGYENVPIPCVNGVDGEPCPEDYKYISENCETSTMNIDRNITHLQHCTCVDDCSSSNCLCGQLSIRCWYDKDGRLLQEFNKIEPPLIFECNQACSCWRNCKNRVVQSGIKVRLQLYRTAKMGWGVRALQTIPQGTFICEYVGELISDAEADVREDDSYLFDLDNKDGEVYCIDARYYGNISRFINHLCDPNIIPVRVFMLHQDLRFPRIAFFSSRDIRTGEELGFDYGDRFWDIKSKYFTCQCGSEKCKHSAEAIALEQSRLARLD
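Chemiluminescent proximity detection of H3K9 monomethylation, read after 10 min bead incubation in the dark. Reaction: 20 nM G9a, 500 nM biotin-H3K9 peptide, 20 uM SAM cofactor, 2 h, room temperature, following 15 min enzyme-compound preincubation.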
JMJD2A Tudor inh: JMJD2A Tudor domain (human) inhibition; AlphaScreen JMJD2A-Tudor / H3K4me3 peptide binding; Potency, µM (titrated, usually from 114 µM), for the others: top-dose activity change, negative = inhibition, actives largely listed as inhibitors; actives 4.4% (n = 390,000); AID 504339; also: % is scaled to controls: 0 for no effect and ±100 for the full control effect; nearly all actives have a fitted effect of over 50% in size
BAZ2B block: blocks human BAZ2B. Q9UIF8. AlphaScreen BAZ2B-H3K14Ac peptide displacement. Potency, µM (doses to about 114 µM), without a hit: at the top dose activity change, negative = inhibition, usual class: inhibitors. actives 4.4% (n = 360,000); also: % is scaled to controls: 0 for no effect and ±100 for the full control effect; nearly all actives have a fitted effect of over 60% in size
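AlphaScreen luminescence quantifies BAZ2B engagement of H3K14Ac peptide; the protein and biotinylated peptide are both at 50 nM final, buffer PBS pH 7.4 with 0.01% Tween-20, all steps at room temperature.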
Starred values were filed as active, the others as inactive; ? = inconclusive; · = no result shown; [ ] = dose if it differs, or a comment. Calls follow the shape of the dose curve; as a rule, active = well fitted curve in the direction sought with a large enough effect; inconclusive = small, poorly fitted or top-dose-only effect, or another doubt; inactive = no such curve, though single readings can be large; an effect the other way counts as inactive or inconclusive. Potency is read from the fitted curve at half-maximal effect.

SMILES	PLK1 PBD block	Sfp inh	HP1b binding inh	G9a inh	JMJD2A Tudor inh	BAZ2B block
O=C(CSc1oc(-c2cccs2)nc1S(=O)(=O)c1ccc(F)cc1)NCC1CCCO1 (stereo not given)	-27%	-16%	30%	45µM*	-30%	0%
O=C(CCCC(=O)c1ccccc1)Nc1ccc(F)cc1	-4%	4%	1%	-2%[12.7 µM]	-16%	-1%
O=C(Nc1ccc2oc(=O)c(C(=O)O)cc2c1)Oc1ccccc1	?	·	7%	·	-4%	·
CCCc1[nH]nc2c1C(c1ccc(O)c(OC)c1)C(C#N)=C(N)O2 (stereo not given)	-2%	-6%	2%	50µM*	-16%	-36%
CCN(CCCNC(=O)CN1N=C(c2ccccc2)CCC1=O)c1ccccc1	·	·	5%	11µM*	?	-39%
CC(C)N(C(C)C)S(=O)(=O)c1ccc(NN)nc1	-1%	79µM*	34%	3%[12.7 µM]	-34%	-34%
Cc1cccc(OCC(=O)N2CCN(C(=O)c3ccco3)CC2)c1	38µM*	22%	15%	3%	-23%	-10%
COc1cc2c(cc1OC)CN(CC(=O)Nc1ccc(F)cc1)C(C(=O)O)C2 (stereo not given)	-9%	?	33%	?	-30%	79µM*
O=C(CN1CCN(c2ccccc2)CC1)N1CCc2ccccc21	-3%	14%	11%	18%[0.501 µM]	-20%	-11%
COC(=O)COc1ccc(NS(=O)(=O)c2cccc([N+](=O)[O-])c2)cc1	24µM*	9%	-21%	·	?	-10%
COc1ccc(/C=C2\SC(=S)N(CCC(=O)Nc3ccc(C(=O)O)cc3)C2=O)cc1	-30%	-3%	50µM*	20%[0.501 µM]	-101%	35µM*
CS(=O)(=O)c1cccc(C(=O)Nc2cccc(S(=O)(=O)N3CCCC3)c2)c1	1%	·	14%	?	-7%	2%
Cc1cc(C)c(S(=O)(=O)N2CCN(C(=O)C3COc4ccccc4O3)CC2)c(C)c1 (stereo not given)	0%	·	27%	11%[12.7 µM]	-18%	-8%
CC(=O)n1nc(-c2ccccc2)nc1NCc1ccc(F)cc1	-5%	-15%	118%	-12%[2.33 µM]	29%	32%
CCN(CC)CCNC(=O)c1cc(-c2ccco2)nc2ccccc12	?	-10%	-2%	32µM*	63µM*	-29%
COC(=O)C1=C(C(=O)OC)[C@@H]2N(C)c3ccc(OC)cc3[C@@]23C[C@@H](C(=O)OC)N(S(=O)(=O)c2ccc(C)cc2)C3=N1	·	6%	·	·	·	·
COc1ccc(-c2cc(C(=O)NCc3ccco3)c3ccccc3n2)cc1	-6%	?	26%	·	-5%	-5%
Cn1c2c(c3ccccc31)CCN(CCCCN1CCN(c3ccccc3)CC1)C2=O	-7%	·	?	·	50µM*	·
CCC1CC=CC2C1C(=O)N(Cc1ccccc1)C2c1ccc2ccccc2c1 (stereo not given)	·	2%	41%	·	-4%	·
CN1CCN(c2ccc(-c3ccnn3C(=O)Nc3cccc(C(F)(F)F)c3)cc2)CC1	-14%	-21%	14%	-15%[59 µM]	-13%	-1%
CN1CCN(C(=S)NC(=O)c2ccco2)CC1	12%	56µM*	4%	50µM*	16µM*	?
CCCCC(=O)Nc1nnnn1CCC	-14%	3%	-15%	-1%[59 µM]	-5%	-2%
O=C(CCNC(=O)c1ccco1)Nc1ccc(F)c(Cl)c1	-6%	14%	-3%	-15%	-1%	-29%
O=C(Nc1ccccc1)Nc1cccc(C(F)(F)F)c1	-6%	8%	37%	45%	-15%[11.4 µM]	-1%
O=C(NCc1ccco1)C1CCCN(c2nnc(-n3cccc3)s2)C1 (stereo not given)	?	4%	?	-5%	56µM*	?
CCN(CC)CCN1C(=O)C(=O)/C(=C(/O)c2cnn(-c3ccccc3)c2C)C1c1cccnc1 (stereo not given)	1%	14%	22%	-6%[12.7 µM]	-5%	-9%
